These results are taken from PubChem BioAssay (NCATS).

SMILES strings stand for the structures. Records with an inconclusive call do not appear. Values without a mark were called inactive. Active and inactive are the calls of the source. The call rests on the fitted dose curve; in most records, active means well fitted curve in the direction sought with a large enough effect; inconclusive means small, poorly fitted or top-dose-only effect, or another doubt; inactive means no such curve, though single readings can be large; an effect the other way counts as inactive or inconclusive.
On the % scale 0 is the no-effect control and ±100 the full control effect; potency means the concentration at half of the fitted maximal effect.

The first experiment deals with UISO. Description: qHTS assay to identify novel small-molecules to repurpose for Merkel cell carcinoma treatment (AID 1296009). Further: nearly all actives have a fitted effect of over 60% in size. The following applies: MCC and control cell lines, CellTiter-Glo viability, 72 h; series mostly up to 46 µM. The essentials: (§1)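 Cells were incubated with compound for 72 hr at 37 degree celsius before CellTiter-Glo addition. Luminescence was normalized with no-cell wells as full cytotoxicity and DMSO as baseline.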
For the molecule `COc1cc2c(Oc3ccc(-c4cnc(Nc5ccc(F)cc5)n(C)c4=O)cc3F)ccnc2cc1OCCCN1CCOCC1`, the Potency is 11.8 µM (active).

Regarding `Nc1ncnc2c1c(-c1cnc3[nH]ccc3c1)nn2C1CCCC1`, the Potency was 4.69 µM (active).

As for `COc1ccc(C(=O)CC2(O)C(=O)Nc3c(Cl)ccc(Cl)c32)cc1` (stereo unspecified), the Potency is 5.26 µM (active).

Regarding `CC1(O)CC(c2nc(-c3ccc4ccc(-c5ccccc5)nc4c3)c3c(N)nccn23)C1` (stereo unspecified), the Potency is 0.662 µM (active).

With `CC(=O)Nc1sc2c(c1-c1nc3ccccc3s1)CNC2`, the Potency was 8.33 µM (active).

Consider `CC(C)(C)c1cnc(CSc2cnc(NC(=O)C3CCNCC3)s2)o1`, for which the Potency was 0.743 µM (active).

For the molecule `Nc1nc(Nc2ccc(S(N)(=O)=O)cc2)nn1C(=O)c1c(F)cccc1F`, the Potency is 13.2 µM (active).

Consider `O=C(c1ccc(Nc2nccc(-c3cc4ccccc4s3)n2)cc1)N1CCC(N2CCCC2)CC1`, for which the Potency is 18.7 µM (active).

On to `Cc1cc(C(=O)N2CCN(c3cccc(Cl)c3)CC2)n(-c2ccccc2)n1`, for which the Potency was 1.66 µM (active).

With `N#CCNC(=O)c1ccc(-c2ccnc(Nc3ccc(N4CCOCC4)cc3)n2)cc1`, the Potency was 14.8 µM (active).

As to `O=C(Nc1cc(C(F)(F)F)cc(C(F)(F)F)c1)c1cc(Cl)ccc1O`, the Potency was 2.35 µM (active).

For `CS(=O)(=O)N1CCN(Cc2cc3nc(-c4cccc5[nH]ncc45)nc(N4CCOCC4)c3s2)CC1`, the Potency is 1.32 µM (active).

As to `COC(=O)Nc1ccc(-c2nc(N3CCOCC3)c3cnn(C4CCN(Cc5cccnc5)CC4)c3n2)cc1`, the Potency was 1.87 µM (active).

In the case of `Cc1cc(Nc2cc(CN3CCOCC3)c3nc(C)c(Cc4ccc(Cl)cc4F)n3n2)n[nH]1`, the Potency is 23.5 µM (active).

For `O=C(Cc1ccc(-c2ccc(OCCN3CCOCC3)cc2)cn1)NCc1ccccc1`, the Potency was 0.0469 µM (active).

Take `Nc1ncnc2c1c(-c1cccc(OCc3ccccc3)c1)cn2C1CC(CN2CCCC2)C1` (stereo unspecified): the Potency was 10.5 µM (active).

For `Cc1cc(Nc2cc(NC(=O)c3c(Cl)cccc3Cl)ccn2)nc(N)n1`, the Potency is 1.18 µM (active).

The next experiment relates to WaGa. Described as above. The following applies: MCC and control cell lines, CellTiter-Glo viability, 72 h; series mostly up to 46 µM. In outline: as §1
On to `Nc1ccc(C(=O)c2cc3c(ccc4ccccc43)[nH]2)cc1`, for which the Potency was 8.33 µM (active).

For the molecule `COc1cccc(-c2ccc(NC(=O)C3=C(C(=O)O)CCC3)c(F)c2)c1`, the Potency was 23.5 µM (active).

`COc1cc(OC2CCN(C)CC2)ccc1Nc1ncc2c(n1)n(C1CCCC1)c(=O)n2C`: the Potency was 23.5 µM (active).

With `CC(=O)c1c(C)c2cnc(Nc3ccc(N4CCNCC4)cn3)nc2n(C2CCCC2)c1=O`, the Potency result was “inactive”.

With `CC(=O)Nc1nc(C)c(-c2ccc(Cl)c(S(=O)(=O)NCCO)c2)s1`, the Potency was 5.9 µM (active).

Take `Cc1cc(Nc2cc(NC(=O)c3c(Cl)cccc3Cl)ccn2)nc(N)n1`: the Potency was 2.35 µM (active).

The subject of a further experiment is C33A. The experiment can be described thus: Primary qHTS to identify gynecologic anti-cancer compounds using libraries of approved drugs and bioactive compounds (AID 1345084). Further: nearly all actives have a fitted effect of over 55% in size. The following applies: Gynecologic cancer cell panel viability, ATPlite luminescence, 48 h; series mostly up to 57.5 µM. The essentials: (§2)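 ATP-based viability (ATPlite), 1,000 cells/well, 16 h pre-incubation, 48 h compound at 37 C, 5% CO2, 15 min RT before read.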
A general note: Quantitative high-throughput screening tests each substance at several concentrations.
For the molecule `COC(=O)c1ccc2c(C(=Nc3ccc(N(C)C(=O)CN4CCN(C)CC4)cc3)c3ccccc3)c(O)[nH]c2c1`, the Potency result is “inactive”.

For `Cc1ccc(C(=O)Nc2ccc(CN3CCN(C)CC3)c(C(F)(F)F)c2)cc1C#Cc1cnc2cccnn12`, the Potency is 25.1 µM (active).

Consider `COc1cccc(-c2ccc(NC(=O)C3=C(C(=O)O)CCC3)c(F)c2)c1`, for which the Potency result was “inactive”.

Turning to `CCNC(=O)Nc1ccc2ncc(Nc3ccc(C)cc3)nc2n1`, the Potency entry was “inactive”.

Take `COc1cc2c(Oc3ccc(-c4cnc(Nc5ccc(F)cc5)n(C)c4=O)cc3F)ccnc2cc1OCCCN1CCOCC1`: the Potency result was “inactive”.

Consider `COc1ccc(C(=O)CC2(O)C(=O)Nc3c(Cl)ccc(Cl)c32)cc1` (stereo unspecified), for which the Potency result was “inactive”.

In the case of `CC1(O)CC(c2nc(-c3ccc4ccc(-c5ccccc5)nc4c3)c3c(N)nccn23)C1` (stereo unspecified), the Potency entry was “inactive”.

Turning to `CC(=O)Nc1sc2c(c1-c1nc3ccccc3s1)CNC2`, the Potency entry is “inactive”.

For `Cc1cn(-c2cc(NC(=O)c3ccc(C)c(Nc4nccc(-c5cccnc5)n4)c3)cc(C(F)(F)F)c2)cn1`, the Potency result is “inactive”.

For `O=C(c1ccc(Nc2nccc(-c3cc4ccccc4s3)n2)cc1)N1CCC(N2CCCC2)CC1`, the Potency result is “inactive”.

In the case of `CC(=O)c1c(C)c2cnc(Nc3ccc(N4CCNCC4)cn3)nc2n(C2CCCC2)c1=O`, the activity change, negative = cytotoxicity is 9.39% [at 6.55 µM].

With `OCc1ccc(-c2ccc(-c3ccc(CO)s3)o2)s1`, the Potency entry was “inactive”.

`Cc1nc(N)ncc1-c1nc(N2CCOCC2)c2sc(C(C)(C)O)cc2n1`: the Potency was 1.78 µM (active).

Turning to `N#CCNC(=O)c1ccc(-c2ccnc(Nc3ccc(N4CCOCC4)cc3)n2)cc1`, the Potency result was “inactive”.

For the molecule `O=C(Nc1cc(C(F)(F)F)cc(C(F)(F)F)c1)c1cc(Cl)ccc1O`, the Potency was 3.16 µM (active).

With `Cc1cc(Nc2cc(CN3CCOCC3)c3nc(C)c(Cc4ccc(Cl)cc4F)n3n2)n[nH]1`, the Potency result was “inactive”.

As for `Cc1cc(Nc2nc(N[C@@H](C)c3ccc(F)cc3)c(C#N)cc2F)n[nH]1`, the Potency entry is “inactive”.

In the case of `COC(=O)Nc1nc2ccc(C(=O)c3ccc(F)cc3)cc2[nH]1`, the Potency entry is “inactive”.

With `Nc1ncnc2c1c(-c1cccc(OCc3ccccc3)c1)cn2C1CC(CN2CCCC2)C1` (stereo unspecified), the Potency result was “inactive”.

In the next experiment the test system is CAOV3. The description is as above. The following applies: Gynecologic cancer cell panel viability, ATPlite luminescence, 48 h; series mostly up to 57.5 µM. In outline: as §2
Turning to `C=CC(=O)Nc1cc2c(Nc3ccc(F)c(Cl)c3)ncnc2cc1OCCCN1CCOCC1`, the Potency was 10 µM (active).

Turning to `COc1cccc(-c2ccc(NC(=O)C3=C(C(=O)O)CCC3)c(F)c2)c1`, the Potency entry is “inactive”.

As to `CCNC(=O)Nc1ccc2ncc(Nc3ccc(C)cc3)nc2n1`, the Potency entry was “inactive”.

For `COc1cc2c(Oc3ccc(-c4cnc(Nc5ccc(F)cc5)n(C)c4=O)cc3F)ccnc2cc1OCCCN1CCOCC1`, the Potency entry was “inactive”.

As for `COc1ccc(C(=O)CC2(O)C(=O)Nc3c(Cl)ccc(Cl)c32)cc1` (stereo unspecified), the Potency entry was “inactive”.

For `CC1(O)CC(c2nc(-c3ccc4ccc(-c5ccccc5)nc4c3)c3c(N)nccn23)C1` (stereo unspecified), the Potency entry was “inactive”.

With `CC(=O)Nc1sc2c(c1-c1nc3ccccc3s1)CNC2`, the Potency result was “inactive”.

Turning to `Cc1cn(-c2cc(NC(=O)c3ccc(C)c(Nc4nccc(-c5cccnc5)n4)c3)cc(C(F)(F)F)c2)cn1`, the Potency entry was “inactive”.

`Fc1cc(-c2cccc3ncc(-c4cnn(C5CCNCC5)c4)nc23)cc(F)c1CN1CCOCC1`: the Potency was 31.6 µM (active).

For the molecule `CC(=O)c1c(C)c2cnc(Nc3ccc(N4CCNCC4)cn3)nc2n(C2CCCC2)c1=O`, the activity change, negative = cytotoxicity was 11.3% [at 6.55 µM].

In the case of `OCc1ccc(-c2ccc(-c3ccc(CO)s3)o2)s1`, the Potency is 0.199 µM (active).

As to `Cc1cc(C(=O)N2CCN(c3cccc(Cl)c3)CC2)n(-c2ccccc2)n1`, the Potency result was “inactive”.

Consider `CC(=O)Nc1nc(C)c(-c2ccc(Cl)c(S(=O)(=O)NCCO)c2)s1`, for which the Potency is 14.1 µM (active).

With `O=C(Nc1cc(C(F)(F)F)cc(C(F)(F)F)c1)c1cc(Cl)ccc1O`, the Potency was 8.91 µM (active).

As to `CS(=O)(=O)N1CCN(Cc2cc3nc(-c4cccc5[nH]ncc45)nc(N4CCOCC4)c3s2)CC1`, the Potency entry was “inactive”.

In the case of `Cn1cc(-c2ccncc2)c(-c2ccc(OCc3ccc4ccccc4n3)cc2)n1`, the Potency entry was “inactive”.

Turning to `COC(=O)Nc1ccc(-c2nc(N3CCOCC3)c3cnn(C4CCN(Cc5cccnc5)CC4)c3n2)cc1`, the Potency is 8.91 µM (active).

Consider `Cc1cc(Nc2cc(CN3CCOCC3)c3nc(C)c(Cc4ccc(Cl)cc4F)n3n2)n[nH]1`, for which the Potency entry was “inactive”.

On to `COC(=O)Nc1nc2ccc(C(=O)c3ccc(F)cc3)cc2[nH]1`, for which the Potency entry is “inactive”.
